Data taken from article PMC7862700, “An all-to-all approach to the identification of sequence-specific readers for epigenetic DNA modifications on cytosine”.

Tests used:
Assay in all cases: DAPPL (digital affinity profiling via proximity ligation, sequencing); 10 mM Tris-HCl pH 7.5, 50 mM NaCl, 1 mM DTT, 4% glycerol, room temperature, 30 min; GST-TFs on glutathione beads, 16-mer random dsDNA library, 0.1% formaldehyde crosslink after washing; high values mean tight binding
FLI1 = target: T1, FLI1 (Homo sapiens, UniProt Q01543 1-452); settings: protein: recombinant; tags: N-terminal GST; dsDNA, one strand shown
T1 sequence: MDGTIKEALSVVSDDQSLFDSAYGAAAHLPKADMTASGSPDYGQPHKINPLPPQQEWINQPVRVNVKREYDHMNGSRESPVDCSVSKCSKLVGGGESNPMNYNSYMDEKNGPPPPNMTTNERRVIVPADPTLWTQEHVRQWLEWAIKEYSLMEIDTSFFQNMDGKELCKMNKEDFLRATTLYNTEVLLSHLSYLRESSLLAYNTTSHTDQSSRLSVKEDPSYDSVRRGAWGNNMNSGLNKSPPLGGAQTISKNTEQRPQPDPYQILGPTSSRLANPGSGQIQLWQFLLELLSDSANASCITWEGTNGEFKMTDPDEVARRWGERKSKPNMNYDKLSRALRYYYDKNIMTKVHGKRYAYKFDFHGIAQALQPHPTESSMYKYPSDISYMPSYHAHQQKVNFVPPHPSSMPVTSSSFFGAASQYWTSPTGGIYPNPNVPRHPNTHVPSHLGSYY
Method in brief: (§1)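 A tag-only sample was pooled with DNA-barcoded human transcription factors that had been expressed in yeast as GST fusions and captured on glutathione beads. The pools were incubated for 30 min at room temperature with 200 nmole of a random double-stranded 16-mer DNA library in Tris/NaCl/DTT/glycerol buffer, then washed, crosslinked with 0.1% formaldehyde, proximity-ligated (BsaI/T4 ligase, 1 h, 37 °C), PCR-amplified and sequenced on an Illumina NextSeq500. Binding signal is each hexamer's read frequency for a factor divided by its frequency for the tag-only sample.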

ELK1 = target: T2, ELK1 (Homo sapiens, UniProt P19419 1-428); settings: protein: recombinant; tags: N-terminal GST; dsDNA, one strand shown
T2 sequence: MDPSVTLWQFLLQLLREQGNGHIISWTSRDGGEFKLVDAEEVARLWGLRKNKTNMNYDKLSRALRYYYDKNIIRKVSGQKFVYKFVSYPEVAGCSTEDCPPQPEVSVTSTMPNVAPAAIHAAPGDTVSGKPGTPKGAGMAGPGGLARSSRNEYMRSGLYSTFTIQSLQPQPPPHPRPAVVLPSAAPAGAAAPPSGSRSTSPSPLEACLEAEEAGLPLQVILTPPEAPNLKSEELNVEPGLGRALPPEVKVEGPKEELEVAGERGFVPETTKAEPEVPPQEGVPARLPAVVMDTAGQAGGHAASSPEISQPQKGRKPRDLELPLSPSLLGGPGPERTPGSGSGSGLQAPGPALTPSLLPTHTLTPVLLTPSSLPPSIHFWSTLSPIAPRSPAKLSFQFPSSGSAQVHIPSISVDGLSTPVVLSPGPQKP
Method in brief: as §1

GABPA = target: T3, GABPA (Homo sapiens, UniProt Q06546 1-454); settings: protein: recombinant; tags: N-terminal GST; dsDNA, one strand shown
T3 sequence: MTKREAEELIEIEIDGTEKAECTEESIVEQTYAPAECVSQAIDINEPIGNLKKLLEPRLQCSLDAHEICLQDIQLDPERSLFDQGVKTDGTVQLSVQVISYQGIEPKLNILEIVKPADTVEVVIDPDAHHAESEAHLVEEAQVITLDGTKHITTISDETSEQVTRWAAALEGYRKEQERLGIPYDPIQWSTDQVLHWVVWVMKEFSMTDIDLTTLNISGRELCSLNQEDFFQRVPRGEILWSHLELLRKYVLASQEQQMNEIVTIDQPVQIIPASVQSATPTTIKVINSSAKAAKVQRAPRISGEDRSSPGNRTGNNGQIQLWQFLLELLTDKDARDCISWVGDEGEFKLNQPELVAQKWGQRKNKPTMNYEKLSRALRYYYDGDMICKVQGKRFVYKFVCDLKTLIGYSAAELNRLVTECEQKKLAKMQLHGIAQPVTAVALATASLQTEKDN
Method in brief: as §1

ERG = target: T4, ERG (Homo sapiens, UniProt P11308 1-479); settings: protein: recombinant; tags: N-terminal GST; dsDNA, one strand shown
T4 sequence: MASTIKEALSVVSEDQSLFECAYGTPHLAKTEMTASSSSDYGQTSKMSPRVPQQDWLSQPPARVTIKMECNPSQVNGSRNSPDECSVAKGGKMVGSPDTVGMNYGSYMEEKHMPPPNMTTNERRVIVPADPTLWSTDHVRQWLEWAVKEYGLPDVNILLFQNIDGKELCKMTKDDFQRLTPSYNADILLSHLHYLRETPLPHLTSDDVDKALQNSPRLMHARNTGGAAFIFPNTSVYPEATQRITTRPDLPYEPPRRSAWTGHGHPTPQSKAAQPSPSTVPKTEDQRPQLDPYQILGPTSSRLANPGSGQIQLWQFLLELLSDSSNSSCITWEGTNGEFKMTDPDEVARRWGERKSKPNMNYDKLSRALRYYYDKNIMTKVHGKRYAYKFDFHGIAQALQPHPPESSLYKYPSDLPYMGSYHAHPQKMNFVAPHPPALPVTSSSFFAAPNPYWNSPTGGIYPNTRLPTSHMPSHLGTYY
Method in brief: as §1

ELF1 = ELF1 (Homo sapiens, UniProt P32519 1-619); settings: protein: recombinant; tags: N-terminal GST; dsDNA, one strand shown
Method in brief: as §1

EHF = target: T5, EHF (Homo sapiens, UniProt Q9NZC4 1-300); settings: protein: recombinant; tags: N-terminal GST; dsDNA, one strand shown
T5 sequence: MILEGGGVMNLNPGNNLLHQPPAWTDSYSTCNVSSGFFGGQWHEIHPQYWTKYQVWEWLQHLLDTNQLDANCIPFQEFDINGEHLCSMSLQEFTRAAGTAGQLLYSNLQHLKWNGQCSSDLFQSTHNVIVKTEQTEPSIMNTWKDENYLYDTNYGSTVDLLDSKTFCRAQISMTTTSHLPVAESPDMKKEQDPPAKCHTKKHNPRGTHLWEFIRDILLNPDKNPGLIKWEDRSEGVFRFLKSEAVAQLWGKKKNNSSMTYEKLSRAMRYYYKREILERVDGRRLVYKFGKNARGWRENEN
Method in brief: as §1

SPI1 = SPI1 (Homo sapiens, UniProt P17947 1-270); settings: protein: recombinant; tags: N-terminal GST; dsDNA, one strand shown
Method in brief: as §1

SPIB = SPIB (Homo sapiens, UniProt Q01892 1-262); settings: protein: recombinant; tags: N-terminal GST; dsDNA, one strand shown
Method in brief: as §1

ELK3 = target: T6, ELK3 (Homo sapiens, UniProt P41970 1-407); settings: protein: recombinant; tags: N-terminal GST; dsDNA, one strand shown
T6 sequence: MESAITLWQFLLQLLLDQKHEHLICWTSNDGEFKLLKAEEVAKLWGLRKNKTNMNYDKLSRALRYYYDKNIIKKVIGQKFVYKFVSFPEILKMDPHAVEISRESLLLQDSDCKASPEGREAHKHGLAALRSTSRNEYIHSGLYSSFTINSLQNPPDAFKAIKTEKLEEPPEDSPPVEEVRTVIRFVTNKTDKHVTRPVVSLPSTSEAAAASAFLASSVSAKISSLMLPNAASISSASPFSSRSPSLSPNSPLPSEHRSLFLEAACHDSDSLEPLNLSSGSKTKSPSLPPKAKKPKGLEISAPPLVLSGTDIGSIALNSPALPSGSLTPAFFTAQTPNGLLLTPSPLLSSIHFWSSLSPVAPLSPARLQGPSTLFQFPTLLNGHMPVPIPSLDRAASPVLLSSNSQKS
Method in brief: as §1

FEV = target: T7, FEV (Homo sapiens, UniProt Q99581 1-238); settings: protein: recombinant; tags: N-terminal GST; dsDNA, one strand shown
T7 sequence: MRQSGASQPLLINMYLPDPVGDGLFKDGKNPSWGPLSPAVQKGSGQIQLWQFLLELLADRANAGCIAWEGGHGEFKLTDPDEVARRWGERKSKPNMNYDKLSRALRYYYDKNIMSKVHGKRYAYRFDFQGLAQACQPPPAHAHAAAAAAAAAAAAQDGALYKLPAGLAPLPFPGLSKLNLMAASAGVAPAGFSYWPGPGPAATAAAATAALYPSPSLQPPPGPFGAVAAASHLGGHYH
Method in brief: as §1

ETV5 = ETV5 (Homo sapiens, UniProt P41161 1-510); settings: protein: recombinant; tags: N-terminal GST; dsDNA, one strand shown
Method in brief: as §1

HSF1 = HSF1 (Homo sapiens, UniProt Q00613 1-529); settings: protein: recombinant; tags: N-terminal GST; chain copies: 3; dsDNA, one strand shown
Method in brief: as §1

SPIC = target: T8, SPIC (Homo sapiens, UniProt Q8N5J4 1-248); settings: protein: recombinant; tags: N-terminal GST; dsDNA, one strand shown
T8 sequence: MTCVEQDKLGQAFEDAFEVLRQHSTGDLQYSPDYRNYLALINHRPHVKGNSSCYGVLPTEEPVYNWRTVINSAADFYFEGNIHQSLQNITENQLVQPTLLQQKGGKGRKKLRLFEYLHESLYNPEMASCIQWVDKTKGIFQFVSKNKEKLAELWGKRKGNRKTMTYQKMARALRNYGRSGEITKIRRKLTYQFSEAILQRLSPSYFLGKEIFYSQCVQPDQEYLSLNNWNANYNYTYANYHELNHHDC
Method in brief: as §1

ELF4 = ELF4 (Homo sapiens, UniProt Q99607 1-663); settings: protein: recombinant; tags: N-terminal GST; dsDNA, one strand shown
Method in brief: as §1

ELK4 = target: T9, ELK4 (Homo sapiens, UniProt P28324-2 1-405); settings: protein: recombinant; tags: N-terminal GST; dsDNA, one strand shown
T9 sequence: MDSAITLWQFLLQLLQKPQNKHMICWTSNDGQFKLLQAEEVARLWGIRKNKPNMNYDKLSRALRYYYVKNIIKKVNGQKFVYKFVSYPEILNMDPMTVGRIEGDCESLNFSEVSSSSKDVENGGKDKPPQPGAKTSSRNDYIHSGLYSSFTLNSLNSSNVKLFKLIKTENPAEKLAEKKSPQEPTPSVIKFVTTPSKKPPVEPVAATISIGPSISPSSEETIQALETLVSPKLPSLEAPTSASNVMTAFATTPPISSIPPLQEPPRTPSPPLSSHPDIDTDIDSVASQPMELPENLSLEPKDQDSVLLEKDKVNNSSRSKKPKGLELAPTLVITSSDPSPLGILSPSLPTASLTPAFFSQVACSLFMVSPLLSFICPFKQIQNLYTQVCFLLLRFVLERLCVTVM
Method in brief: as §1

ETV2 = target: T10, ETV2 (Homo sapiens, UniProt O00321 1-342); settings: protein: recombinant; tags: N-terminal GST; dsDNA, one strand shown
T10 sequence: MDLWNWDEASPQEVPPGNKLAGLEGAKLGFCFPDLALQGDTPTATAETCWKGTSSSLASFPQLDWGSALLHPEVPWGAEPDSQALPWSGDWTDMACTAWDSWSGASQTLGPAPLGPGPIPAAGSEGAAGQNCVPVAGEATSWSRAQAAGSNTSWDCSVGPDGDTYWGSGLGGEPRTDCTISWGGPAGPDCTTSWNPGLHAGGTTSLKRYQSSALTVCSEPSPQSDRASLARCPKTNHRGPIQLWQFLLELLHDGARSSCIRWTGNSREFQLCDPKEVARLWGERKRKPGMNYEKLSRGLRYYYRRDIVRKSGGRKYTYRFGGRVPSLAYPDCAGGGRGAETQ
Method in brief: as §1

ELF3 = target: T11, ELF3 (Homo sapiens, UniProt P78545 1-371); settings: protein: recombinant; tags: N-terminal GST; dsDNA, one strand shown
T11 sequence: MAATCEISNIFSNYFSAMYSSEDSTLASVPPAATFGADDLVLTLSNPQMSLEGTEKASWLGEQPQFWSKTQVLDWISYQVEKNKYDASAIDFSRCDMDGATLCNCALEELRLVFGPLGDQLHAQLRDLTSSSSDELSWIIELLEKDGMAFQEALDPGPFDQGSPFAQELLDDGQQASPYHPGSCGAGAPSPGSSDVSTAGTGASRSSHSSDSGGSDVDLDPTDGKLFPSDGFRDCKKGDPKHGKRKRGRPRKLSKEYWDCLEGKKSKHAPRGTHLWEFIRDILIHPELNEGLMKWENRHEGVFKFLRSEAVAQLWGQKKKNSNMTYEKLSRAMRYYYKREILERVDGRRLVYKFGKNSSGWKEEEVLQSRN
Method in brief: as §1

CRX = CRX (Homo sapiens, UniProt O43186 1-299); settings: protein: recombinant; tags: N-terminal GST; dsDNA, one strand shown
Method in brief: as §1

ETV1 = ETV1 (Homo sapiens, UniProt P50549 1-477); settings: protein: recombinant; tags: N-terminal GST; dsDNA, one strand shown
Method in brief: as §1

Chain of ETV1 (P50549 whole entry): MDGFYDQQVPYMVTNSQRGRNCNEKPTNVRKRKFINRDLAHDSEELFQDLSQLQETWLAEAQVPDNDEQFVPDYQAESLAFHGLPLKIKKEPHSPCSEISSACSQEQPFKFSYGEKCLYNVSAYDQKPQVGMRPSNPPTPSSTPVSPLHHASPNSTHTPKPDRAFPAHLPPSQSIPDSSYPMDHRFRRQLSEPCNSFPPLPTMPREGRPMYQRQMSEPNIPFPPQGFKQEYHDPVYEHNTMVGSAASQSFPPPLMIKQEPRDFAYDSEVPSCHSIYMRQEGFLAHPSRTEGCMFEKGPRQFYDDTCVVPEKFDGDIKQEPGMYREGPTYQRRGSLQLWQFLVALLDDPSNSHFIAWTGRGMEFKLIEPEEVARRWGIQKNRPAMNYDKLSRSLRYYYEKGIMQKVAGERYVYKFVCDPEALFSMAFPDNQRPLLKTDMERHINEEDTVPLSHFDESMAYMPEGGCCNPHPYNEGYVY
Chain of ELF1 (P32519 whole entry): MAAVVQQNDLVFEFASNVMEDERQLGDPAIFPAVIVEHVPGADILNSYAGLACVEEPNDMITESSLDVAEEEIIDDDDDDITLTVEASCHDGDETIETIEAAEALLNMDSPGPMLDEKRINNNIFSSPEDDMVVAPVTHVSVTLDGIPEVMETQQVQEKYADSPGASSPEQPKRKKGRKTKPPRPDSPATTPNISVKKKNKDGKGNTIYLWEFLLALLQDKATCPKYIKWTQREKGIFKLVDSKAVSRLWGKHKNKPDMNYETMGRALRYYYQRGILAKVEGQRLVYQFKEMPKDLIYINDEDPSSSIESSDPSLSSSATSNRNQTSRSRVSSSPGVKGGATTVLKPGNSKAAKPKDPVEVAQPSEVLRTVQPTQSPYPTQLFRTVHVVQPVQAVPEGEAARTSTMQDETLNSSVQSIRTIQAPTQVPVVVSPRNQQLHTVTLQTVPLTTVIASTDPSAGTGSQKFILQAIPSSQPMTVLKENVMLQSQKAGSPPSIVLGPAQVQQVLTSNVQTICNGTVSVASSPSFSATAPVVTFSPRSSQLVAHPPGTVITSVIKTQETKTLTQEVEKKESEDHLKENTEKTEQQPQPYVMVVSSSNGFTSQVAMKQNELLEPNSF
Chain of ELF4 (Q99607 whole entry): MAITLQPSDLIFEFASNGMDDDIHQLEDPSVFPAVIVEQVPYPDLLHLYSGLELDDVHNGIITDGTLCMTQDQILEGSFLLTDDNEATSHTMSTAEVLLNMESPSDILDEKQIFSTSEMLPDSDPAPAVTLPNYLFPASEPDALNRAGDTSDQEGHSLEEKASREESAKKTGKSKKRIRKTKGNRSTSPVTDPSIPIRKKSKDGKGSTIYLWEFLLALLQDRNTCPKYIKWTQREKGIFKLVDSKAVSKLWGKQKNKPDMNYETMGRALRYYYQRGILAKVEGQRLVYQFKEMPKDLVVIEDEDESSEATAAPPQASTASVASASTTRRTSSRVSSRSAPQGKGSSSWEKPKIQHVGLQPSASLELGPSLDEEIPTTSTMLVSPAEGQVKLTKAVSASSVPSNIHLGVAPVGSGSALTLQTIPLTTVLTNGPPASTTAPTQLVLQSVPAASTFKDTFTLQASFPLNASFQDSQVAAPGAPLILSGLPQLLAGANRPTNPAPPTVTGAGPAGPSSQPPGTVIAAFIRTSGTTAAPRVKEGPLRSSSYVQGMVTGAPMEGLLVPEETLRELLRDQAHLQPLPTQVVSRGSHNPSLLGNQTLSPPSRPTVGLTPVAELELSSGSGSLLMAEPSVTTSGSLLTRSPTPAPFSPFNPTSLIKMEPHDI
Chain of CRX (O43186 whole entry): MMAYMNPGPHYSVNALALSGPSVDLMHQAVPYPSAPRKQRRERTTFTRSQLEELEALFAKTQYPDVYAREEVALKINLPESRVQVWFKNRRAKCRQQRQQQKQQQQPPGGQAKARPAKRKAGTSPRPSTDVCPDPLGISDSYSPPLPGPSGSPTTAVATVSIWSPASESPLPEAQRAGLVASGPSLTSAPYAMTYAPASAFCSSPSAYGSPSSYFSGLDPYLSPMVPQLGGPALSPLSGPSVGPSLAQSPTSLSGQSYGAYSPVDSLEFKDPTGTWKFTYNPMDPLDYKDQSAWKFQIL
Chain of SPIB (Q01892 whole entry): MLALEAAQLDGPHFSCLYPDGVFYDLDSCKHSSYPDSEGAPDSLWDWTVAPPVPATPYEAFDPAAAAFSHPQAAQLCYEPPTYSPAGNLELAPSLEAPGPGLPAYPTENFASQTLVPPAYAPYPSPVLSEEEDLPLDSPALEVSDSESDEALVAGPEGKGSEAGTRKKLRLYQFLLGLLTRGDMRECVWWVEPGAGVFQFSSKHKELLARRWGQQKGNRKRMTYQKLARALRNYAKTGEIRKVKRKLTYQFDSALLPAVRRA
Chain of ETV5 (P41161 whole entry): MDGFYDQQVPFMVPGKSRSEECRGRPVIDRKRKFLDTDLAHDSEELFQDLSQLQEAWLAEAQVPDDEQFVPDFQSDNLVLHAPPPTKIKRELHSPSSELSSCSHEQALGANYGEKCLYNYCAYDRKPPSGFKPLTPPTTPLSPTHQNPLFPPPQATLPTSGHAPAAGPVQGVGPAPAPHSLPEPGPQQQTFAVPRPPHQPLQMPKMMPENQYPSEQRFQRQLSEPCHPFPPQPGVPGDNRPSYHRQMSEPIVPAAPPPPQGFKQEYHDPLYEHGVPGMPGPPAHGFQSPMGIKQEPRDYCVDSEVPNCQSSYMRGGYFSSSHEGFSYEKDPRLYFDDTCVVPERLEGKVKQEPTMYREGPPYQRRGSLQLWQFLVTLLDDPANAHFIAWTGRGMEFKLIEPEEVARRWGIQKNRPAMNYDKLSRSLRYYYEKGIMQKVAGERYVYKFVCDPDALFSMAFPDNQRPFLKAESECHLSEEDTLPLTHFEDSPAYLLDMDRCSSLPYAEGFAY
Chain of HSF1 (Q00613 whole entry): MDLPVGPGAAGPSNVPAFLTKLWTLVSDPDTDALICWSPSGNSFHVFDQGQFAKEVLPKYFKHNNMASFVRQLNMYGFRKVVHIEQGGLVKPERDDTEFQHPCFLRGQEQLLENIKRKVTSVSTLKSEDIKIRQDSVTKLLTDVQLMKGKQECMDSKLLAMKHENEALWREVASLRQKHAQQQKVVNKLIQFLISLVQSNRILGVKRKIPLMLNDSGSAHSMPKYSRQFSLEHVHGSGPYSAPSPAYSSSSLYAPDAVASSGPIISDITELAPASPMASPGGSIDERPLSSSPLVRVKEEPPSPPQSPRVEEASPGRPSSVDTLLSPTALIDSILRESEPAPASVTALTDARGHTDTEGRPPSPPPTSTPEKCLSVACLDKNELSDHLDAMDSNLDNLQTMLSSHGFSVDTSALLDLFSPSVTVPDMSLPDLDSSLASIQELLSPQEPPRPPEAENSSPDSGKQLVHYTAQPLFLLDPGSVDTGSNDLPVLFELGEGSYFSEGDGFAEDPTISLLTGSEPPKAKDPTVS

TATACG
binding signal (FLI1): 1.32 fold enrichment (6-mer frequency, TF over GST control)
binding signal (ELK1): 1.31 fold enrichment (6-mer frequency, TF over GST control)
binding signal (GABPA): 1.3 fold enrichment (6-mer frequency, TF over GST control)
binding signal (ERG): 1.24 fold enrichment (6-mer frequency, TF over GST control)
binding signal (ELF1): 1.31 fold enrichment (6-mer frequency, TF over GST control)
binding signal (EHF): 1.2 fold enrichment (6-mer frequency, TF over GST control)
binding signal (SPI1): 1.2 fold enrichment (6-mer frequency, TF over GST control)
binding signal (SPIB): 1.35 fold enrichment (6-mer frequency, TF over GST control)
binding signal (ELK3): 1.22 fold enrichment (6-mer frequency, TF over GST control)
binding signal (FEV): 1.18 fold enrichment (6-mer frequency, TF over GST control)
binding signal (ETV5): 1.25 fold enrichment (6-mer frequency, TF over GST control)
binding signal (HSF1): 1.27 fold enrichment (6-mer frequency, TF over GST control)
binding signal (SPIC): 1.1 fold enrichment (6-mer frequency, TF over GST control)
binding signal (ELF4): 1.31 fold enrichment (6-mer frequency, TF over GST control)
binding signal (ELK4): 1.14 fold enrichment (6-mer frequency, TF over GST control)
binding signal (ETV2): 1.15 fold enrichment (6-mer frequency, TF over GST control)
binding signal (ELF3): 1.26 fold enrichment (6-mer frequency, TF over GST control)
binding signal (CRX): 1.39 fold enrichment (6-mer frequency, TF over GST control)
binding signal (ETV1): 1.32 fold enrichment (6-mer frequency, TF over GST control)
